# Screening data as filed in PubChem.
# aSyn 5UTR act – Activators via SNCA 5'UTR binding, MLPCN | actives 7.1% (n = 300,000) | activity score, % (tested at 7.5 µM), hits read low | AID 1814 | alpha-synuclein 5'UTR reporter, activators screen; in the data active = activity score below about -60%
# Active calls of the source: *. These entries were drawn from the full list.
SMILES,aSyn 5UTR act
C/C(=N\NC(=O)CSCc1ccccc1Cl)c1cc(O)ccc1O,61.8
CN(C)c1ccc(N/C=C/C(=O)c2ccccc2)cc1,-65.0*
Cc1cnc(NC(=O)CC2CCCC2)s1,-130.7*
CCn1c2ccccc2c2nnc(SCC(=O)Nc3ccc4c(c3)OCO4)nc21,-96.0*
COc1ccc(NC(=O)Nc2ccc(OC)cc2)cc1,-99.4*
O=C(Nc1ccc2c(c1)CCC2)c1cccs1,-144.9*
O=C(N/N=C\c1cc(Cl)ccc1O)c1ccc(S(=O)(=O)N2CCCCC2)cc1,112.5
O=C(NCCCN1CCCCC1)c1ccc2c(=O)n(CCc3ccccc3)c(=O)[nH]c2c1,-82.1*
O=C(Nc1cccc(-c2cnc3ccccc3n2)c1)c1cccc(NC(=O)c2ccco2)c1,-95.5*
Cc1cccc2sc(N(CCN(C)C)C(=O)c3cc(Cl)sc3Cl)nc12,-85.3*
O=C(Cc1ccccc1)NNC(=S)NC(=O)c1cccs1,75.4
COC(=O)c1sc(NC(=O)c2ccc(C)o2)nc1C,-203.0*
CCOc1ccc(-n2c(SCC(=O)Nc3nccs3)nc3c(c2=O)SCC3)cc1,57.3
CSc1nc2ccc(NC(=O)c3cc4ccccc4o3)cc2s1,-126.3*
COc1cc(/C=N/Nc2ccc(F)cc2F)cc(OC)c1O,-63.3*
COC(=O)c1ccc(/C=N/Nc2nc(C)c(C)s2)cc1,-187.7*
COc1ccc(O)c(/C=N/NC(=S)Nc2cccc(S(=O)(=O)N(C)C)c2)c1,74.1
Cc1ccc2nc(-c3ccc(NC(=O)c4ccco4)cc3)[nH]c2c1,-162.9*
COc1cccc2cc(C(=O)NCCc3ccccc3)oc12,-83.5*
Cc1ccc(N2C(=O)c3ccccc3NC2(C(=O)O)c2ccccc2)cc1Cl (stereo not given),-68.4*
COc1cccc(OCCOc2ccccc2[N+](=O)[O-])c1,-154.5*
Cc1cccc(OCc2n(CC(=O)OC3CC(C)CCC3C(C)C)c3ccccc3[n+]2C)c1 (stereo not given),59.6
Cc1cc(C(=O)N/N=C2\CC(=O)c3ccccc32)c(C)n1-c1ccccc1,-111.6*
COc1cccc(NC(=O)c2ccc3c(c2)CCN3S(C)(=O)=O)c1,-118.3*
CCc1nnc(NC(=O)c2nc(S(=O)(=O)Cc3cccc(C)c3)ncc2Cl)s1,-114.5*
SMILES,aSyn 5UTR act
Cc1cc(C)cc(C(=O)Nc2nc3ccccc3[nH]2)c1,-139.1*
Cc1ccc(C(=O)Nc2ncc(Cc3ccc(SC(F)F)cc3)s2)cc1,-162.7*
COC(=O)c1ccc2nc(NC(=O)C(C)(C)C)sc2c1,59.9
COc1ccc(NC(=O)c2cc([N+](=O)[O-])ccc2O)cc1,85.1
CCOc1ccc(S(=O)(=O)N2c3ccccc3CC2C)cc1 (stereo not given),92.6
COC(=O)N1CCc2c(sc(NC(=O)C3COc4ccccc4O3)c2C(N)=O)C1 (stereo not given),-136.7*
CCOC(=O)CN1C(=O)S/C(=C/c2cc(C)n(C)c2C)C1=O,-177.4*
Cc1nn(C)cc1C(=O)NNC(=S)Nc1ccccc1,-110.3*
Cc1ccc(C(=O)Nc2ccc(N3CCN(C)CC3)nc2)cc1,-63.4*
Cc1ccc(SCC(=O)Nc2ccc(N3CCN(C)CC3)c(F)c2)cc1,-81.9*
O=C(NCCc1ccc(F)cc1)Nc1ccccc1,-70.1*
O=C(c1cc(-c2ccc(O)cc2)on1)N1CCCCCC1,-94.4*
CC(C)c1ccc(NC(=O)c2cccnc2)cc1,-247.3*
CC1=CN2C(=N)/C(=C/c3ccc(C)o3)C(=O)N=C2S1,-80.4*
COc1ccccc1/C=C/C(=O)Nc1cccnc1Cl,-132.5*
CCN1CCN(C(=S)c2ccc(-c3ccccc3)cc2)CC1,65.8
CC1CCCCN1C(=O)c1cc(-c2ccc3c(c2)OCO3)on1 (stereo not given),-86.9*
CCn1ncc(NC(=S)Nc2ccc3c(c2)OCO3)c1C(N)=O,-180.4*
O=C(COc1ccc(Br)cc1Cl)NC1CCCCC1,-161.5*
O=C(CN1C(=O)S/C(=C\C=C\c2ccccc2)C1=O)NC1CCS(=O)(=O)C1 (stereo not given),-169.0*
Cc1ccsc1/C=N\NC(=O)c1cc(C(C)(C)C)[nH]n1,-138.4*
O=C(Nc1nccs1)c1cc(-c2ccncc2)nc2ccccc12,-67.1*
CSc1ccccc1NC(=O)c1noc2c1CCC2,-103.3*
CNCc1cc(Cl)cc(OC)c1OC(C)C,-80.9*
COc1ccc(N2C(=O)c3ccccc3NC2c2ccc(OC)c(Cn3cc([N+](=O)[O-])cn3)c2)cc1 (stereo not given),-87.3*
SMILES,aSyn 5UTR act
c1ccc(-c2cn3nc4c(nc3n2)CCCC4)cc1,109.3
O=C1CCC(=O)N1c1ccc(-c2nc3ccccc3s2)cc1,-119.8*
CCc1ccc(/C=C\C(=O)N2CCCC2)cc1,-77.7*
CCN(CC)c1ccc(-c2nc3cnccc3n2C)cc1,-111.0*
Cc1cc2[nH]c3ccccc3c2c(C)n1,-85.1*
CC(=O)Nc1ccc2nc(NC(=O)c3ccco3)sc2c1,-96.3*
COC(=O)/C(C#N)=C1/C=Cc2ccccc2N1,-99.3*
COc1ccc(OC)c(/C=C/C(=O)NC2=NCCS2)c1,-71.3*
C=CCNC(=O)N1CCCC(C(=O)c2cccc(OC(C)C)c2)C1 (stereo not given),-88.9*
Cc1c(C(=O)N2CCN(C)CC2)oc2ccc(Br)cc12,-103.6*
O=C(O)c1cccc(N/N=C/C2=C(Cl)c3cc(Cl)ccc3SC2)c1,-102.5*
COc1ccccc1CCNC(=O)c1nc(-c2cccs2)no1,-93.3*
CC(C)(C)c1ccc(C(=O)Nc2ccc(C=C(C#N)C#N)cc2)cc1,-175.4*
CC1CCCCN1CCCNC(=O)c1ccc2nc(N3CCCCC3)sc2c1 (stereo not given),-325.6*
CC#CC(=O)N1CCC(CCc2ccccc2)(C(=O)OCC)CC1,46.7
Cc1cc(/C=C(/C#N)C(=O)Nc2ccccc2)c(C)n1-c1cccnc1,-160.0*
COC(=O)c1ccccc1NC(=O)c1ccc(-c2ccc(Br)cc2)o1,-106.4*
CSc1ccccc1NC(=O)COc1ccccc1Cl,-64.8*
COc1ccccc1CCNC(=O)c1ccoc1C,-71.5*
CCOC(=O)c1cnc(Nc2ccccc2)nc1C(F)(F)F,-89.2*
O=C(CCN1C(=O)/C(=C/c2ccccc2Cl)SC1=S)NC1C=CS(=O)(=O)C1 (stereo not given),-70.6*
CCOCCCNC(=O)c1cccc(OC2CCN(S(C)(=O)=O)CC2)c1,-150.5*
Cc1ccc(N=Nc2c(O)[nH]c3ccc(F)cc23)cc1,-136.5*
O=[N+]([O-])c1ccc(-[n+]2ccc3ccccc3c2)c([N+](=O)[O-])c1,-105.1*
C=CCSc1nnc2nc3[nH]c4c(C)cccc4c3nn12,-74.6*
SMILES,aSyn 5UTR act
CC(C)Oc1ccccc1C1CC(=O)Nc2cc3c(cc21)OCO3 (stereo not given),90.6
CC(C)c1ccc(NC(=O)c2csnn2)cc1,-97.6*
O=C(NCC1OCCc2ccccc21)c1ccc(NC(=O)c2ccc(Cl)cc2)cc1 (stereo not given),79.4
CC(=O)OCC(=O)N1N=C(c2ccc3ccccc3c2)CC1c1ccccc1 (stereo not given),-106.2*
CCOc1ccccc1NC(=O)c1nc(S(=O)(=O)Cc2cccc(C)c2)ncc1Cl,88.0
COc1cccc(N/C=C/c2onc(C)c2[N+](=O)[O-])c1,-151.1*
O=C(CN1C(=O)c2ccccc2S1(=O)=O)c1ccccc1Cl,100.6
COc1cc(NS(=O)(=O)c2ccc(C)cc2)c2ncccc2c1,68.6
C/C(=N\NC(=O)c1ccc(C)cc1)c1c(C)[nH]n(-c2ccccc2)c1=O,66.8
CCOC(=O)c1c(CSc2ccc(CC)cc2)oc2ccc(O)c(CN(C)C)c12,65.6
Cc1cc(=O)n2cc(-c3ccccc3)nc2[nH]1,-70.4*
